# Data from PubChem BioAssay AID2284197 (EPA ToxCast).
# The source made the active and inactive calls. How the source made its calls: active means hit-call score of the fitted dose curve at least 0.9, where 1 is the maximum; inactive means score below 0.9.
# Target: human Thyroid Hormone Receptor Alpha (TRa) Agonism, THRA (gene 7067) (UniProt P10827)
# Experiment: ERF_TW_NR_COA_hTHRA: Eurofins (ERF) Nuclear Receptor (NR) Functional Coactivator Assay for human Thyroid Hormone Receptor Alpha (TRa) Agonism
# Description: ERF_TW_NR_COA_hTHRA is a biochemical, single-readout assay that uses extracted gene-proteins in a cell-free assay. Measurements were taken 0.5 hour after chemical dosing in a 96-well plate. See TRalpha Human Thyroid Hormone NHR Functional Agonist Coactivator Assay, Panlabs.ERF_TW_NR_COA_hTHRA is an assay component calculated from the ERF_TW_NR_COA_hTHRA assay. It is designed to measure TR-FRET using a type of inducible reporter as detected by fluorescence intensity of 7-hydroxy-coumarin with FRET: TR-FRET technology.Data from the assay component ERF_TW_NR_COA_hTHRA_Agonist was analyzed at the assay endpoint, ERF_TW_NR_COA_hTHRA_Agonist, in the positive analysis fitting direction relative to DMSO as the negative control and baseline of activity. Using a type of agonist, gain-of-signal activity can be used to understand changes in protein-protein interaction as they relate to gene THRA. […]
# Test compound and/or vehicle is incubated with the 0.25 nM TR alpha LBD-GST and coactivator peptide for 30 minutes at RT. Determination of the amount of complex formed is read spectrofluorimetrically (excitation: 337 nm, emission: 520/490 nm). Test compound-induced increase of fluorescence by 50 percent or more relative to the 0.1 uM T3 response indicates possible TR alpha receptor agonist activity.
# human Thyroid Hormone Receptor Alpha (TRa) Agonism, THRA (gene 7067), sequence (P10827 whole entry, looked up): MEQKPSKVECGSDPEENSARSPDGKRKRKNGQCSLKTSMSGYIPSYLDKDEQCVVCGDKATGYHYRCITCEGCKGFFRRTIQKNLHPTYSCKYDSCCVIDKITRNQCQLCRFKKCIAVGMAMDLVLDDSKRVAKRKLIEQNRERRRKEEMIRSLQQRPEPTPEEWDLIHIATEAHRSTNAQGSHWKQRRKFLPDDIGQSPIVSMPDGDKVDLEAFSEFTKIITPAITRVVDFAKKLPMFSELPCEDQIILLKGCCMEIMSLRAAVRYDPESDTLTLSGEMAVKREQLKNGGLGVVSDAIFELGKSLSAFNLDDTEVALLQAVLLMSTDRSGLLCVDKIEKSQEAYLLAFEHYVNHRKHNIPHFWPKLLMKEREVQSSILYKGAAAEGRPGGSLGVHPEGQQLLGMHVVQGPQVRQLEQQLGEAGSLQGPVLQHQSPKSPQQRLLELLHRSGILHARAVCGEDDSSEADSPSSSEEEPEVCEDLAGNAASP
row,Structure (SMILES),outcome
1,COc1cc(CCC(=O)CC(=O)CCc2ccc(O)c(OC)c2)ccc1O,inactive
2,O=C(/C=C/c1ccc(O)cc1)CC(=O)/C=C/c1ccc(O)cc1,inactive
